Hits are enriched below; roughly 5.4% of the tested compounds scored in any of these assays.
Vaccinia Venus = vaccinia inhibition (Venus reporter); Vaccinia virus Venus reporter expression, fluorescence; Potency, µM (top dose mostly 36.5 µM), inactives show at the highest dose activity change, negative = inhibition, most hits filed as inhibitors; 330,000 compounds, 0.46% hits; calls by dose curve; tested in A549 cells; note: nearly all actives have a fitted effect of over 30% in size
MARV entry inh = inhibitors of Marburg virus binding or cell entry; Potency, µM (doses to about 37.8 µM), inactives show at the highest dose activity change, negative = inhibition, hits mostly inhibitors; Marburg virus pseudotyped entry inhibition, cell reporter; AID 540276; 300,000 compounds, 1.8% hits; calls by dose curve; tested in HEK293 cells
FMDV antiviral = blocks foot and mouth disease virus | Potency, µM (titrated, usually from 57.9 µM), inactives show at the highest dose activity change, negative = inhibition, hits mostly inhibitors | AID 1159524 | 410,000 compounds, 1.2% hits | FMDV antiviral cell-based qHTS; calls by dose curve; tested in HEK293T cells; note: read-out not given here; nearly all actives have a fitted effect of over 45% in size
Lassa entry inh = inhibitors of Lassa virus binding or cell entry. AID 540256. 300,000 compounds, 1.2% hits. Lassa virus pseudotype entry inhibition, cell reporter. Potency, µM (doses to about 37.9 µM), for inactives: top-dose activity change, negative = inhibition, actives largely listed as inhibitors; calls by dose curve; tested in HEK293 cells; note: nearly all actives have a fitted effect of over 50% in size
Sm TGR inh = S. mansoni TGR enzyme inhibition; Q962Y6; purified TGR, DTNB reduction, TNB absorbance 405 nm; Potency, µM (top dose mostly 114 µM), without a hit: at the highest dose activity change, negative = inhibition, actives largely listed as inhibitors; 360,000 compounds, 3% hits; AID 485364; active = well fitted inhibition curve with a large enough effect; inconclusive = small, poorly fitted or top-dose-only effect; inactive = no such curve, though single readings can be large or run the other way; note: nearly all actives have a fitted effect of over 60% in size
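First, TGR (20 nM dispensed) and NADPH were mixed with compound. Second, a 15 min room-temperature incubation followed. Third, further NADPH and then DTNB were added to start the reaction. Finally, TNB absorbance was monitored kinetically.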
VACV mCherry inh = vaccinia inhibition (mCherry reporter); Vaccinia virus mCherry reporter infection, fluorescence; Potency, µM (highest dose often 36.5 µM), for the others: at the highest dose activity change, negative = inhibition, most hits filed as inhibitors; 310,000 compounds, 0.63% hits; calls by dose curve; tested in A549 cells; note: nearly all actives have a fitted effect of over 35% in size
* hit, by the source's call; i = inactive; ? = inconclusive; / = not tested or not shown; ! = not confirmed by another sample; [ ] = dose if it differs, or a comment. % is set by controls: 0 for no effect and ±100 for the full control effect; potency is the fitted concentration of half-maximal effect.

SMILES	Vaccinia Venus	MARV entry inh	FMDV antiviral	Lassa entry inh	Sm TGR inh	VACV mCherry inh
CC1=C(C(=O)O)N2C(=O)C(NC(=O)c3c(F)cccc3F)C2SC1 (stereo unspecified)	2%	12%	-2%	14%	-19%	-1%
COc1cc(NC(=O)c2nn(C)c3c2COc2ccccc2-3)cc(OC)c1OC	-22%	7%[46.1 µM]	-14%	1%[46.1 µM]	32µM*	-20%
Cc1cccc(N2CCN(C(=O)CCNS(=O)(=O)c3ccc4c(c3)oc(=O)n4C)CC2)c1C	?	?	?	?	4%	?
Cn1nnnc1SCC1=C(C(=O)O)N2C(=O)C(NC(=O)C3CC3c3ccccc3)C2SC1 (stereo unspecified)	-1%	/	8%	/	2.5µM*	i
Cc1ccc(/C=c2\sc3n(c2=O)CN(c2ccc(Br)cc2)CN=3)o1	-17%	1%	-3%	14%	13µM*	-25%
CC1(C)CC(C(=O)N2CCOc3ccc(CN4CCN(Cc5ccccn5)CC4)cc3C2)CCO1 (stereo unspecified)	-7%	/	-9%	/	/	-12%
COc1cc(/C=N/NC(=O)c2cc(-c3ccccc3OC(C)C)nc3ccccc23)ccc1O	8%	4.6µM*	?	5.8µM*	-15%	13µM*
COc1ccccc1-c1ccc(SCc2ccc([N+](=O)[O-])cc2)nn1	-14%	10µM*	-14%	?	18%	-27%
C[C@@]12C(C[C@H](O)[C@@]34C[C@@H](CCC13)[C@@H](CO)C4=O)[C@](C)(C(=O)O)CC[C@@H]2O (stereo partly specified)	1%	/	-22%	/	/	43%
CCCc1cc(NCCCN(C)C)n2c(nc3ccccc32)c1C#N	-18%	/	-20%	/	40µM*	-19%
COc1ccc(N2C(=O)[C@@H]3C[C@H]2CN3Cc2ccc3nccnc3c2)cc1Cl	-10%	/	-14%	/	/	-17%
O=C(CN1CCN(c2ccc(O)cc2)CC1)Nc1ccc(S(=O)(=O)N2CCCC2)cc1	0%	-3%[46.1 µM]	-12%	4%[46.1 µM]	/	?
O=C1NC(=O)N(Cc2ccco2)C(=O)/C1=C\c1cccn1CCOc1ccc(Cl)cc1	22%	12%	35µM*	-15%	?	i
COc1cc([C@@H]2C[C@H]3CN(c4ccccc4)C(=O)[C@]34CCCN24)cc(OC)c1OC	/	/	-10%	/	?	/
Cc1c(N2C(=O)/C(=C3\C(=O)N(CC(=O)O)c4ccccc43)SC2=S)c(=O)n(-c2ccccc2)n1C	/	/	25µM*	/	?	/
CCc1nnc2c(N3CCN(c4cccc(C(F)(F)F)c4)CC3)nc3ccccc3n12	-19%	/	?	3%[46.1 µM]	7%	i
C(=C\c1ccc2ccccc2n1)/c1ccccc1	?	/	-84%	/	3%	5µM*
O=C(OCC12CC3CC(CC(C3)C1)C2)c1ccc(NCc2cc(O)ccc2O)cc1	?	?	18µM*	4.5µM*	/	?
CCN1CCN(Cc2ccc(NC(=O)c3ccc(C)c(NC(=O)c4cccc5[nH]ccc45)c3)cc2C(F)(F)F)CC1	?	/	18µM*!	/	1%	-17%
CC1CCN(CCCNc2cc(NCCO)c([N+](=O)[O-])c3nonc23)CC1	3%	-2%[46.1 µM]	10%	24%[46.1 µM]	-3%	-5%
COc1ccc(CNc2ncnc3nc[nH]c23)cc1	-16%	/	/	/	/	-26%
Cc1ccc(S(=O)(=O)n2nc(OC(=O)c3c(F)cccc3Cl)cc2N)cc1	-17%	2%[46.1 µM]	-11%	2%	5%	-27%
COc1cccc(-n2cc(C(=O)Nc3cccc(C(F)(F)F)c3)c3ccccc3c2=O)c1	-6%	/	-9%	-2%[46.1 µM]	0%	-14%
Cc1ccc(C(=O)c2cn(Cc3ccc(F)cc3)c3nc(C)ccc3c2=O)cc1	-15%	?	-6%	4%[46.1 µM]	-4%	-9%
Cc1ccsc1CN(C(=O)c1ccc(OCC(C)C)cc1)C1CCS(=O)(=O)C1 (stereo unspecified)	-3%	3%[46.1 µM]	-11%	8.9µM*	1%	-3%
SMILES	Vaccinia Venus	MARV entry inh	FMDV antiviral	Lassa entry inh	Sm TGR inh	VACV mCherry inh
CC(=O)NC(c1ccc(N(C)C)cc1)c1cc(Cl)c2cccnc2c1O (stereo unspecified)	?	/	-24%	/	/	3.2µM*
O=C(CSc1nc2c(c(=O)[nH]1)CCC2)Nc1ccccc1F	8%	-1%[46.1 µM]	-17%	-14%[46.1 µM]	-4%	-4%
COc1ccc(-c2c(-c3ccc(O)cc3O)n[nH]c2C(F)(F)F)cc1	7%[7.34 µM]	3%	-12%	/	-2%	-5%[7.34 µM]
CCCOC(=O)c1cccc(NC(=O)COc2ccc([N+](=O)[O-])cc2)c1	?	-34%	25µM*	-10%	-10%	-10%
O=C(Cn1c(=O)nc(-c2ccccc2F)c2cc(Cl)ccc21)Nc1ccccc1C(F)(F)F	-14%	/	31%	?	3%	-21%
O=c1[nH]c(=O)n(-c2cccc(F)c2)c(O)c1/C=C1\C=Nc2ccccc21	7%	-7%[46.1 µM]	-28%	?	35µM*	-14%
CC(C)c1ccc(NC(=O)c2cc3c(=O)[nH]c4ccccc4c3n2C)cc1	-20%	6%[46.1 µM]	0%	9%[46.1 µM]	8%	-18%
Cc1nc(SCC(=O)Nc2ccccc2C)cc(-c2ccccc2)n1	-14%	21%[46.1 µM]	-15%	-9%[46.1 µM]	1%	-18%
CCOc1ccccc1CNS(=O)(=O)c1ccc2c(c1)CCCN2C(C)=O	-10%	/	14%	-17%[46.1 µM]	11%	-12%
Cc1nc(N2CCN(c3ccccn3)CC2)c2c(C)c(C(=O)N3CCN(c4ccccc4F)CC3)sc2n1	-21%	7.9µM*	?	?	-13%	-26%
COc1ccc(N2CCN(C(=O)c3sc4nc5n(c(=O)c4c3C)CCC5)CC2)cc1	-4%	/	-24%	19%[46.1 µM]	9%	-21%
Nc1ccc(C(=O)N/N=C2\CCCc3c2[nH]c2ccccc32)cc1	/	11%	13%	-1%	1%	/
CC(=O)c1ccc(NC(=O)Nc2ncn(Cc3cccc(C)c3)n2)cc1	/	8%	-7%	0.65µM*	-7%	/
CN(Cc1ccco1)C(=O)C(Cc1ccccc1)NS(=O)(=O)c1ccc2c(c1)CCC(=O)N2 (stereo unspecified)	-5%	4%	16%	/	40µM*	i
Cc1ccc(CNc2nc3ccccc3n3c(C)nnc23)cc1	1%	/	-16%	-20%[46.1 µM]	1%	-2%
Cc1cccc(OC(=O)c2snnc2C)c1C	-11%	14%[46.1 µM]	3%	-15%[46.1 µM]	1%	-8%
O=C1NC(=O)N(c2ccccc2)C(=O)/C1=C/c1ccoc1	36%	8%[46.1 µM]	?	9%[46.1 µM]	-10%	-8%
CCCSc1cc(N2CCCC2)nc(-c2ccccc2)n1	-5%	-4%	-4%	9%	-21%	/
COc1ccc(NC(=O)CN2C(=O)NC(c3ccccc3)(c3ccccc3)C2=O)cc1	-9%	?	0%	?	10%	-4%
